Data from publication PMC4336329 (PLoS ONE, 2015).
Hit rate of the full screen: of about 310,000 compounds, about 2,200 (0.71%) showed an effect of 50% or more. Effects have a minus sign here. The list comes from a sample in which strong results are over-represented; it also holds similar structures and randomly drawn compounds.

Molecular target: human ether-à-go-go-related gene (hERG) potassium channel (human, UniProt Q12809)
Assay: primary screen, population patch clamp on CHO cells stably expressing hERG; higher = less effect of the substance

Chain of human ether-à-go-go-related gene (hERG) potassium channel (Q12809 whole entry, looked up): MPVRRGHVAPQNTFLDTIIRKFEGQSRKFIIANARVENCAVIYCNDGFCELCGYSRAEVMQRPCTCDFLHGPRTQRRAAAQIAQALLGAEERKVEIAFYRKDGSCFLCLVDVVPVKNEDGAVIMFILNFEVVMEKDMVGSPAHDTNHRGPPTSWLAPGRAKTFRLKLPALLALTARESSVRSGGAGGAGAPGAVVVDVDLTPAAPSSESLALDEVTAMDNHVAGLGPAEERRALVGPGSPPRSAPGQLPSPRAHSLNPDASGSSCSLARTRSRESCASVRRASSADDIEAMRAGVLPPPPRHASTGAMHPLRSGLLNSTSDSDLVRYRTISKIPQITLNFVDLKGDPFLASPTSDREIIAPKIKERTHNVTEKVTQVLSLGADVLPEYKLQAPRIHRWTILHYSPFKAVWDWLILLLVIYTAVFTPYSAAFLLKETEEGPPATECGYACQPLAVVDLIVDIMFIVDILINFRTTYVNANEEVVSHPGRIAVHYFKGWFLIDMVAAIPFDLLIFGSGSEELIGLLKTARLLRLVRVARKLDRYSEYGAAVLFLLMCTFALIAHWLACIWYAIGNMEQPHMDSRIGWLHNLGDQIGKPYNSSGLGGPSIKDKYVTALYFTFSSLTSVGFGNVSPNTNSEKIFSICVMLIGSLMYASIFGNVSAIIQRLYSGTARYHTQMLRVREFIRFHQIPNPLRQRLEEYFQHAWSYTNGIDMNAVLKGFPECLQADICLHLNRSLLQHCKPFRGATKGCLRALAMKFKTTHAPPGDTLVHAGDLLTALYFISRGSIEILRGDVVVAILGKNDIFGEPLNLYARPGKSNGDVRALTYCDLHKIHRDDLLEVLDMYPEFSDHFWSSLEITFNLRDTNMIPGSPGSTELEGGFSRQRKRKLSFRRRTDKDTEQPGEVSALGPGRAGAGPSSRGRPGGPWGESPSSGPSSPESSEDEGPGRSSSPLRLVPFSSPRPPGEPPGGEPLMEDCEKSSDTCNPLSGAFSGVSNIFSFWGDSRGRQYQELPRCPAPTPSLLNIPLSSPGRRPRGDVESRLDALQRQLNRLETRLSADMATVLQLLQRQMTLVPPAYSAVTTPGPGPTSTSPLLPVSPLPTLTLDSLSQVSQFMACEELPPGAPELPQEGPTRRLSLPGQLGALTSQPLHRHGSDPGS

Point of comparison: `CCOc1ccc(NS(=O)(=O)c2ccc(SC)cc2)cc1`, “hERG current change (%, negative = inhibition) at 1uM” value 0.548%. Against it:
- O=C(CN1CCN(C(=O)c2c(F)cccc2F)CC1)Nc1ccccc1C(F)(F)F — higher, 3.09%
- O=C(CN1CCN(C(=O)c2cncn2-c2ccccc2)CC1)Nc1ccccc1Cl — lower, -83.4%
- Cc1cccc(NC(=O)CN2CCN(C(=O)c3cncn3-c3ccc(F)cc3)CC2)c1C — lower, -22.2%
- Cc1cccc(NC(=O)CN2CCN(C(=O)c3cccc(-n4cnnn4)c3)CC2)c1C — lower, -11.9%
- CCc1ccccc1NC(=O)CN1CCN(C(=O)c2cccc(-n3cnnn3)c2)CC1 — lower, -5.51%
- O=C(CN1CCN(C(=O)c2cccc(-n3cnnn3)c2)CC1)Nc1ccccc1Cl — lower, -92.9%
- Cc1nn(Cc2ccccc2)c(C)c1C(=O)N1CCN(CC(=O)Nc2ccccc2Cl)CC1 — lower, -13.4%
- O=C(CN1CCN(C(=O)c2cncn2-c2ccc(F)cc2)CC1)Nc1ccccc1C(F)(F)F — lower, -68.3%
- O=C(Nc1ccncc1)Nc1cccc(Cl)c1 — higher, 6.49%
- CC(C)(C)n1nc2c(c1NC(=O)c1ccc(C(F)(F)F)cc1)CS(=O)(=O)C2 — lower, -9.67%
- Cc1ccc(-c2nc(CS(=O)CC(=O)NCCN3CCCCCC3)c(C)o2)cc1 (stereo not shown) — higher, 15.5%
- Cc1ccc(C(=O)Cn2c(N3CCOCC3)nc3c2c(=O)n(C)c(=O)n3C)cc1 — higher, 5.32%
- COc1cccc(Nc2nc(Nc3ccc(Cl)c(C(=O)O)c3)nc(C)c2[N+](=O)[O-])c1 — higher, 9.52%
- CCc1ccc(CN2CCC(n3nccc3NC(=O)c3cccc(F)c3)CC2)cc1 — lower, -78.3%
- CC(=O)c1cccc(CN2CCC(n3nccc3NC(=O)c3ccc4c(c3)OCO4)CC2)c1 — higher, 6.25%
- COc1ccc(CN2CCC(n3nccc3NC(=O)C3CC3)CC2)cc1O — lower, -18.7%
- O=C(Nc1ccnn1C1CCN(Cc2ccc3nonc3c2)CC1)c1cccc(F)c1 — lower, -1.92%
- CCn1cc(CN2CCC(n3nccc3NC(=O)c3cccc(F)c3)CC2)cn1 — higher, 6.11%
- CCOc1cccc(CN2CCC(n3nccc3NC(=O)c3ccc4c(c3)OCO4)CC2)c1 — lower, -1.26%
- O=C(Nc1ccnn1C1CCN(Cc2ccc(C#CCCO)cc2)CC1)c1cccc(F)c1 — lower, -37.5%
- CCc1ccc(CN2CCC(n3nccc3NC(=O)c3ccc4c(c3)OCO4)CC2)cc1 — lower, -58.4%
- COc1ccc(CN2CCC(n3nccc3NC(=O)c3cccc(F)c3)CC2)cc1O — lower, -81.5%
- CC(C)c1ccc(NC(=O)c2ccc(NC3=NC4CS(=O)(=O)CC4S3)cc2)cc1 (stereo not shown) — lower, -0.0656%
- COCC(=O)N(Cc1cc2cc(C)ccc2[nH]c1=O)c1ccc(C)c(C)c1 — higher, 16.4%
- CN1CCN(NC(=O)CN(C)S(=O)(=O)c2cc(Cl)ccc2Cl)CC1 — higher, 6.96%
- O=C(NNc1c(Cl)cccc1Cl)C1CCC1 — higher, 13.3%
- Cc1ccc(C(=O)c2coc3ccc(O)c(CN4CCN(C)CC4)c23)cc1 — lower, -25.5%
- Cl.O=C(c1ccccc1)c1coc2ccc(O)c(CN3CCOCC3)c12 — lower, -21%
- COc1ccc(OC)c(C(=O)c2coc3ccc(O)c(CN4CCOCC4)c23)c1 — lower, -6.28%
- COc1ccc(-c2coc3c(CN4CCCCC4C)c(O)ccc3c2=O)cc1 (stereo not shown) — higher, 7.15%
- COc1ccc(-c2coc3c(CN4CCOCC4)c(O)ccc3c2=O)cc1 — lower, 0.432%
- COc1ccc(C(=O)c2coc3ccc(O)c(CN4CCCCC4)c23)cc1 — lower, -61.4%
- COc1ccc(-c2coc3c(CN4CCCCC4)c(O)c(CN4CCCCC4)c(O)c3c2=O)cc1 — lower, -88%
- COc1ccc(C(=O)c2coc3ccc(O)c(CN4CCCC4)c23)cc1 — lower, -56.9%
- COc1ccc(C(=O)c2coc3ccc(O)c(CN4CCOCC4)c23)cc1 — higher, 1.63%
- CC1CCCCN1Cc1nc2c(c(=O)n(C)c(=O)n2C)n1Cc1c(F)cccc1Cl (stereo not shown) — higher, 11.4%
- C/C(N)=C(/C#N)C(=O)CSc1nc2ccccc2[nH]1 — higher, 5.05%
- COc1ccc(NC(=O)CNC(c2ccccc2)c2ccccc2)cc1.O=C(O)C(=O)O — higher, 14.5%
- O=C(COC(=O)Cc1ccc(Br)cc1)NC1CCCCCC1 — higher, 11.4%
- O=C(Cn1cnc2ccccc21)Nc1ccc(C(=O)O)cc1.O=C(O)C(=O)O — lower, -52.9%
- Cc1ccc(NC(=O)Cn2cnc3ccccc32)cc1C — higher, 6.29%
- O=C(Cn1cnc2ccccc21)Nc1ccc(F)c(F)c1 — higher, 3.75%
